Measurements published in the supplement of paper PMC6089552.
The campaign covered roughly 3,200 compounds. About 300 (9.4%) showed activity. Only a selection was taken, and actives are over-represented in it overall. A number with no mark means an inactive call.

Tested on: A673/TR/shEF
Assay: cell viability (LOESS-normalised, relative to median of negative controls) (log2 ratio); higher = more viable cells (less compound effect), active = hit call of the paper (over 3 MAD below the median)
Conditions: treatment time: 72 h
In short: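 Viability of A673/TR/shEF Ewing sarcoma cells was determined by CellTiter-Glo luminescence. The cells, at 1,500 per well in 384-well plates, were grown with or without doxycycline from 24 h before compound addition to switch on EWS-FLI1 shRNA knockdown, then exposed for three days to library compounds at two or more concentrations or to DMSO controls. Signals were LOESS-corrected plate by plate, normalised to the negative-control median and log2-transformed.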

[1] = 0.25 µM, library screen: screen1, EWS-FLI1 expression: high (no doxycycline)
[2] = 0.25 µM, library screen: screen1, EWS-FLI1 expression: low (doxycycline-induced shRNA knockdown)
[3] = 2.5 µM, library screen: screen1, EWS-FLI1 expression: high (no doxycycline)
[4] = 2.5 µM, library screen: screen1, EWS-FLI1 expression: low (doxycycline-induced shRNA knockdown)
[5] = 0.25 µM, library screen: screen2, EWS-FLI1 expression: high (no doxycycline)
[6] = 0.25 µM, library screen: screen2, EWS-FLI1 expression: low (doxycycline-induced shRNA knockdown)
[7] = 2.5 µM, library screen: screen2, EWS-FLI1 expression: high (no doxycycline)
[8] = 2.5 µM, library screen: screen2, EWS-FLI1 expression: low (doxycycline-induced shRNA knockdown)

C=C1C2CC[C@@]3(C)[C@H](c4ccoc4)OC(=O)C[C@]13O[C@H]1CC(=O)C(C)(C)[C@H](C(OC(C)=O)C(=O)OC)[C@@]21C (stereo partly specified)
cell viability (log2) [1]: 0.0428
cell viability (log2) [2]: 0.0583
cell viability (log2) [3]: 0.106
cell viability (log2) [4]: 0.119

CN1C2CCC1CC(OC(c1ccccc1)c1ccccc1N)C2 (stereo unspecified)
cell viability (log2) [1]: 0.0792
cell viability (log2) [2]: 0.0013
cell viability (log2) [5]: 0.13
cell viability (log2) [6]: 0.107
cell viability (log2) [3]: 0.094
cell viability (log2) [4]: -0.0817
cell viability (log2) [7]: 0.165
cell viability (log2) [8]: 0.125

C[C@@H]1C(=O)O[C@H]2[C@H]1CC[C@@]1(C)C=CC(=O)[C@@]3(C)O[C@@]213
cell viability (log2) [1]: -0.0341
cell viability (log2) [2]: 0.0137
cell viability (log2) [3]: 0.0354
cell viability (log2) [4]: 0.0553

COP(N)(=O)SC (stereo unspecified)
cell viability (log2) [1]: 0.148
cell viability (log2) [2]: 0.0387
cell viability (log2) [3]: 0.151
cell viability (log2) [4]: 0.112

COc1cc(C(O)CN)ccc1O (stereo unspecified)
cell viability (log2) [5]: 0.137
cell viability (log2) [6]: 0.137
cell viability (log2) [7]: 0.0316
cell viability (log2) [8]: 0.00185

c1ccc(N=Nc2ccccc2)cc1
cell viability (log2) [1]: 0.0795
cell viability (log2) [2]: 0.0179
cell viability (log2) [3]: 0.0868
cell viability (log2) [4]: 0.083

NC(=NCCCC(N)C(=O)O)N[N+](=O)[O-] (stereo unspecified)
cell viability (log2) [1]: 0.0461
cell viability (log2) [2]: 0.0355
cell viability (log2) [5]: 0.174
cell viability (log2) [6]: -0.00505
cell viability (log2) [3]: 0.0987
cell viability (log2) [4]: 0.0962
cell viability (log2) [7]: 0.128
cell viability (log2) [8]: 0.0828

CN1C[C@@H](CO)C=C2c3cccc4[nH]cc(c34)C[C@@H]21
cell viability (log2) [1]: 0.0549
cell viability (log2) [2]: 0.11
cell viability (log2) [3]: 0.076
cell viability (log2) [4]: 0.0565

NC(=O)CN1CC(O)CC1=O (stereo unspecified)
cell viability (log2) [5]: 0.159
cell viability (log2) [6]: 0.0927
cell viability (log2) [7]: 0.0479
cell viability (log2) [8]: 0.0838

CC[C@@H]1/C=C/C=C/C[C@H](C)[C@@H](O)[C@](C)(O)C(=O)[C@H](C)[C@@H](O)[C@H](C)C(=O)[C@H](C)[C@@H](O)[C@H](C)/C=C/C(=O)O[C@H]2[C@@H](C)[C@@H](CC1)O[C@@]1(CC[C@@H](C)[C@@H](C[C@H](C)O)O1)[C@@H]2C
cell viability (log2) [5]: -0.731 (active)
cell viability (log2) [6]: -0.205 (active)
cell viability (log2) [7]: -0.713 (active)
cell viability (log2) [8]: -0.154 (active)

NC(CCP(=O)(O)O)C(=O)O (stereo unspecified)
cell viability (log2) [5]: 0.115
cell viability (log2) [6]: 0.0812
cell viability (log2) [7]: 0.106
cell viability (log2) [8]: 0.13

CC(C)(C#N)O[C@@H]1O[C@H](CO)[C@@H](O)[C@H](O)[C@H]1O
cell viability (log2) [1]: 0.0597
cell viability (log2) [2]: 0.0616
cell viability (log2) [3]: 0.164
cell viability (log2) [4]: -0.0392
